# Source: PubChem BioAssay AID1159580 (chemical genetic matrix, 2015)
# Out of some 5,500 compounds screened, about 2,000 (36%) were called active. About 18% were inconclusive and are not listed. This is one part of the list. Values without a mark were called inactive. No stated cut-off is given here; in the data, active means normalized growth mostly below about 0.91 (no sharp cut-off); inconclusive means no clear call, values can overlap the other calls; inactive means mostly above about 0.92.
# Experiment: chemical genetic growth profiling, strain panel (AID 1159580);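 further: tested at 20 µM; growth read once vehicle control cultures reached saturation at 30 °C; 1 = growth at the plate median or of vehicle wells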
# Details: S. cerevisiae deletion strains, growth OD
# [1] = locus YAL021C, strain ccr4, stronger effect = lower value
# [2] = locus YAL026C, strain drs2, stronger effect = lower value
# [3] = locus YAL030W, strain snc1, stronger effect = lower value
# [4] = locus YBL061C, strain skt5, stronger effect = lower value
# [5] = locus YBR009C, strain hhf1, stronger effect = lower value
# [6] = locus YBR023C, strain chs3, stronger effect = lower value
# [7] = locus YBR171W, strain sec66, stronger effect = lower value
# [8] = locus YBR231C, strain swc5, stronger effect = lower value
# [9] = locus YBR279W, strain paf1, stronger effect = lower value
# [10] = locus YCL011C, strain gbp2, stronger effect = lower value
# [11] = locus YCL016C, strain dcc1, stronger effect = lower value
# [12] = locus YCL061C, strain MRC1, stronger effect = lower value
# [13] = locus YCL069W, strain vba3, stronger effect = lower value
# [14] = locus YCR088W, strain abp1, stronger effect = lower value
# [15] = locus YDL005C, strain med2, stronger effect = lower value
# [16] = locus YDL040C, strain nat1, stronger effect = lower value
# [17] = locus YDR001C, strain nth1, stronger effect = lower value
# [18] = locus YDR069C, strain doa4, stronger effect = lower value
# [19] = locus YDR137W, strain rgp1, stronger effect = lower value
# [20] = locus YDR159W, strain sac3, stronger effect = lower value
# [21] = locus YDR297W, strain sur2, stronger effect = lower value
# [22] = locus YDR334W, strain swr1, stronger effect = lower value
# [23] = locus YDR335W, strain msn5, stronger effect = lower value
# [24] = locus YDR392W, strain spt3, stronger effect = lower value
# [25] = locus YEL003W, strain gim4, stronger effect = lower value
# [26] = locus YEL037C, strain rad23, stronger effect = lower value
# [27] = locus YEL061C, strain CIN8 (second series), stronger effect = lower value
# [28] = locus YER015W, strain faa2, stronger effect = lower value
# [29] = locus YER016W, strain bim1, stronger effect = lower value
# [30] = locus YER111C, strain swi4, stronger effect = lower value
# [31] = locus YER155C, strain BEM2 (second series), stronger effect = lower value
# [32] = locus YFR010W, strain ubp6, stronger effect = lower value
# [33] = locus YGL167C, strain pmr1, stronger effect = lower value
# [34] = locus YGL173C, strain kem1, stronger effect = lower value
# [35] = locus YGL227W, strain vid30, stronger effect = lower value
# [36] = locus YGL240W, strain doc1, stronger effect = lower value
# [37] = locus YGL253W, strain hxk2, stronger effect = lower value
# [38] = locus YHR013C, strain ard1, stronger effect = lower value
# [39] = locus YHR027C, strain rpn1, stronger effect = lower value
# [40] = locus YHR030C, strain SLT2, stronger effect = lower value
# [41] = locus YHR079C, strain IRE1, stronger effect = lower value
# [42] = locus YHR142W, strain chs7, stronger effect = lower value
# [43] = locus YJL092W, strain hpr5, stronger effect = lower value
# [44] = locus YJL095W, strain BCK1 (second series), stronger effect = lower value
# [45] = locus YJL095W, strain BCK1, stronger effect = lower value
# [46] = locus YJL115W, strain asf1, stronger effect = lower value
# [47] = locus YJL129C, strain trk1, stronger effect = lower value
# [48] = locus YJL154C, strain vps35, stronger effect = lower value
# [49] = locus YJL164C, strain tpk1, stronger effect = lower value
# [50] = locus YJL166W, strain qcr8, stronger effect = lower value
# [51] = locus YJR066W, strain TOR1, stronger effect = lower value
# [52] = locus YKL160W, strain elf1, stronger effect = lower value
# [53] = locus YKR026C, strain gcn3, stronger effect = lower value
# [54] = locus YKR091W, strain srl3, stronger effect = lower value
# [55] = locus YLL001W, strain dnm1, stronger effect = lower value
# [56] = locus YLL026W, stronger effect = lower value
# [57] = locus YLL041C, strain sdh2, stronger effect = lower value
# [58] = locus YLR027C, strain aat2, stronger effect = lower value
# [59] = locus YLR113W, strain HOG1, stronger effect = lower value
# [60] = locus YLR221C, strain rsa3, stronger effect = lower value
# [61] = locus YLR258W, strain gsy2, stronger effect = lower value
# [62] = locus YLR262C, strain YPT6 (second series), stronger effect = lower value
# [63] = locus YLR320W, strain mms22, stronger effect = lower value
# [64] = locus YLR342W, strain FKS1, stronger effect = lower value
# [65] = locus YLR357W, strain rsc2, stronger effect = lower value
# [66] = locus YLR370C, strain arc18, stronger effect = lower value
# [67] = locus YLR384C, strain iki3, stronger effect = lower value
# [68] = locus YML120C, strain ndi1, stronger effect = lower value
# [69] = locus YMR058W, strain fet3, stronger effect = lower value
# [70] = locus YMR125W, strain sto1, stronger effect = lower value
# [71] = locus YMR129W, stronger effect = lower value
# [72] = locus YMR205C, strain PFK2, stronger effect = lower value
# [73] = locus YMR231W, strain pep5, stronger effect = lower value
# [74] = locus YNL071W, strain lat1, stronger effect = lower value
# [75] = locus YNL183C, strain NPR1, stronger effect = lower value
# [76] = locus YNL209W, strain ssb2, stronger effect = lower value
# [77] = locus YNL248C, strain rpa49, stronger effect = lower value
# [78] = locus YNL322C, strain KRE1 (second series), stronger effect = lower value
# [79] = locus YNR049C, strain mso1, stronger effect = lower value
# [80] = locus YOR001W, strain rrp6, stronger effect = lower value
# [81] = locus YOR070C, strain gyp1, stronger effect = lower value
# [82] = locus YOR080W, strain dia2, stronger effect = lower value
# [83] = locus YOR083W, strain WHI5, stronger effect = lower value
# [84] = locus YOR106W, strain vam3, stronger effect = lower value
# [85] = locus YOR231W, strain MKK1, stronger effect = lower value
# [86] = locus YOR265W, strain rbl2, stronger effect = lower value
# [87] = locus YOR270C, strain vph1, stronger effect = lower value
# [88] = locus YOR290C, strain snf2, stronger effect = lower value
# [89] = locus YPL051W, strain arl3, stronger effect = lower value
# [90] = locus YPL078C, strain atp4, stronger effect = lower value
# [91] = locus YPL106C, strain sse1, stronger effect = lower value
# [92] = locus YPL240C, strain hsp82, stronger effect = lower value
# [93] = locus YPL256C, strain CLN2, stronger effect = lower value
smiles,measurement,setting,value
C#C[C@]1(O)CCC2C3CCc4cc(OC)ccc4C3CC[C@@]21C (some centres undefined),normalized growth,[1],1.02
same,normalized growth,[2],0.956
same,normalized growth,[3],0.987
same,normalized growth,[4],0.968
same,normalized growth,[5],0.933
same,normalized growth,[6],0.913 (active)
same,normalized growth,[7],0.959
same,normalized growth,[8],0.953
same,normalized growth,[9],0.967
same,normalized growth,[10],0.923
same,normalized growth,[11],0.912 (active)
same,normalized growth,[12],0.937
same,normalized growth,[13],0.976
same,normalized growth,[14],0.972
same,normalized growth,[15],0.985
same,normalized growth,[16],0.982
same,normalized growth,[17],0.982
same,normalized growth,[18],1.01
same,normalized growth,[19],0.839 (active)
same,normalized growth,[20],0.949
same,normalized growth,"locus YDR195W, strain ref2",1.01
same,normalized growth,[21],0.994
same,normalized growth,[22],0.983
same,normalized growth,[23],0.998
same,normalized growth,[24],0.614 (active)
same,normalized growth,[25],0.984
same,normalized growth,[26],0.968
same,normalized growth,[27],0.972
same,normalized growth,[28],0.991
same,normalized growth,[29],0.99
same,normalized growth,[30],0.969
same,normalized growth,[31],0.923
same,normalized growth,[32],0.962
same,normalized growth,[33],0.972
same,normalized growth,[34],0.98
same,normalized growth,[35],0.987
same,normalized growth,[36],0.963
same,normalized growth,[37],0.912
same,normalized growth,[38],0.926
same,normalized growth,[39],0.987
same,normalized growth,[40],0.974
same,normalized growth,[41],0.987
same,normalized growth,[42],0.866 (active)
same,normalized growth,[43],0.96
same,normalized growth,[44],0.975
same,normalized growth,[45],0.975
same,normalized growth,[46],0.988
same,normalized growth,[47],0.965
same,normalized growth,[48],0.983
same,normalized growth,[49],0.923
same,normalized growth,[50],0.923
same,normalized growth,"locus YJL187C, strain SWE1, stronger effect = lower value",0.987
same,normalized growth,[51],0.933
same,normalized growth,[52],0.913
same,normalized growth,[53],0.988
same,normalized growth,[54],0.975
same,normalized growth,[55],0.903
same,normalized growth,[56],0.979
same,normalized growth,[57],0.986
same,normalized growth,[58],0.969
same,normalized growth,[59],0.931
same,normalized growth,[60],0.912
same,normalized growth,[61],0.956
same,normalized growth,[62],0.798 (active)
same,normalized growth,[63],0.902
same,normalized growth,[64],0.952
same,normalized growth,[65],0.909
same,normalized growth,[66],0.966
same,normalized growth,[67],0.986
same,normalized growth,[68],0.933
same,normalized growth,[69],0.935
same,normalized growth,[70],0.951
same,normalized growth,[71],0.977
same,normalized growth,[72],0.923
same,normalized growth,[73],0.993
same,normalized growth,[74],0.89 (active)
same,normalized growth,[75],0.917
same,normalized growth,[76],0.974
same,normalized growth,[77],0.951
same,normalized growth,[78],0.964
same,normalized growth,[79],0.983
same,normalized growth,[80],1
same,normalized growth,[81],0.951
same,normalized growth,[82],0.999
same,normalized growth,[83],0.919
same,normalized growth,[84],0.969
same,normalized growth,[85],0.958
same,normalized growth,[86],0.969
same,normalized growth,[87],0.949
same,normalized growth,[88],0.874
same,normalized growth,[89],0.923
same,normalized growth,[90],0.902
same,normalized growth,[91],0.913
same,normalized growth,[92],0.985
same,normalized growth,[93],0.973
C[C@]12CCC3c4ccc(OS(=O)(=O)O)cc4CCC3C1CCC2=O (some centres undefined),normalized growth,[1],0.957
same,normalized growth,[2],1.01
same,normalized growth,[3],0.986
same,normalized growth,[4],0.967
same,normalized growth,[5],1.02
same,normalized growth,[6],0.987
same,normalized growth,[7],1
same,normalized growth,[8],1.01
same,normalized growth,[9],0.999
same,normalized growth,[10],0.998
same,normalized growth,[11],0.986
same,normalized growth,[12],1.01
same,normalized growth,[13],0.995
same,normalized growth,[14],0.998
same,normalized growth,[15],0.978
same,normalized growth,[16],1
same,normalized growth,[17],0.995
same,normalized growth,[18],0.989
same,normalized growth,[19],0.976
same,normalized growth,[20],1
same,normalized growth,"locus YDR195W, strain ref2",0.999
same,normalized growth,[21],1
same,normalized growth,[22],0.993
same,normalized growth,[23],1
same,normalized growth,[24],0.923
same,normalized growth,[25],0.998
same,normalized growth,[26],1.01
same,normalized growth,[27],1.03
same,normalized growth,[28],0.993
same,normalized growth,[29],0.962
same,normalized growth,[30],0.959
same,normalized growth,[31],1
same,normalized growth,[32],1.02
same,normalized growth,[33],1
same,normalized growth,[34],0.97
same,normalized growth,[35],0.981
same,normalized growth,[36],0.983
same,normalized growth,[37],0.996
same,normalized growth,[38],0.939
same,normalized growth,[39],1.01
same,normalized growth,[40],0.961
same,normalized growth,[41],0.961
same,normalized growth,[42],0.983
same,normalized growth,[43],1
same,normalized growth,[44],0.977
same,normalized growth,[45],0.992
same,normalized growth,[46],0.995
same,normalized growth,[47],0.958
same,normalized growth,[48],0.974
same,normalized growth,[49],0.996
same,normalized growth,[50],1.01
same,normalized growth,[51],0.942
same,normalized growth,[52],0.928
same,normalized growth,[53],1
same,normalized growth,[54],0.991
same,normalized growth,[55],1.02
same,normalized growth,[56],1.02
same,normalized growth,[57],0.991
same,normalized growth,[58],1.01
same,normalized growth,[59],1.02
same,normalized growth,[60],1.04
same,normalized growth,[61],1
same,normalized growth,[62],0.984
same,normalized growth,[63],1.01
same,normalized growth,[64],0.971
same,normalized growth,[65],0.983
same,normalized growth,[66],1.01
same,normalized growth,[67],0.981
same,normalized growth,[68],1
same,normalized growth,[69],1.01
same,normalized growth,[70],0.97
same,normalized growth,[71],1.01
same,normalized growth,[72],1
same,normalized growth,[73],0.995
same,normalized growth,[74],1.02
same,normalized growth,[75],0.975
same,normalized growth,[76],0.985
same,normalized growth,[77],0.89
same,normalized growth,[78],0.948
same,normalized growth,[79],0.99
same,normalized growth,[80],1.03
same,normalized growth,[81],0.987
same,normalized growth,[82],0.991
same,normalized growth,[83],0.912
same,normalized growth,[84],0.971
same,normalized growth,[85],1
same,normalized growth,[86],1.01
same,normalized growth,[87],0.917
same,normalized growth,[88],0.977
same,normalized growth,[89],0.987
same,normalized growth,[90],0.965
same,normalized growth,[91],0.968
same,normalized growth,[92],0.999
same,normalized growth,[93],0.982
